# Active and inactive are the calls of the source. Rule for the calls: active = hit-call score of the fitted dose curve at least 0.9, where 1 is the maximum; inactive = score below 0.9.
# Tests used:
# [1] = ATG_CRE_CIS: Attagene CIS-FACTORIAL HepG2 Assay for human cAMP Responsive Element (CRE) binding protein 3 (AID 2282926); conditions: HepG2 CRE cis-reporter, Attagene multiplexed mRNA; actives raise or lower the signal
# In short: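 Endogenous CRE-binding activity in HepG2 is reported through a cis-regulated transfected reporter. Following a day of exposure, mRNA levels are determined by reverse transcription PCR and fluorescent fragment analysis; fits run in both directions versus DMSO.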
# [2] = molecular target: CCAAT/enhancer-binding protein beta (Homo sapiens) (UniProt P17676); assay: ATG_C_EBP_CIS: Attagene CIS-FACTORIAL HepG2 Assay for human CCAAT/Enhancer Binding Protein (C/EBP) beta (AID 2282927); conditions: HepG2 Attagene cis-factorial transcription factor reporter; actives raise or lower the signal
# In short: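 Transiently transfected HepG2 (MRTU library, endogenous TF-driven promoters); 24 h dosing; total RNA → oligo(dT) RT → PCR → 6-FAM primer extension → HpaI digest → CE; fit bidirectionally vs DMSO.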
# [3] = ATG_DR4_LXR_CIS: Attagene CIS-FACTORIAL HepG2 Assay for human Liver X Receptor (LXR), DR4 submotif (AID 2282929); conditions: HepG2 Attagene DR4 cis-reporter, mRNA transcription; actives raise or lower the signal
# In short: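 Measures endogenous transcription factor activity via a DR4-driven reporter transcript in human HepG2 cells. Compounds incubated 24 h; mRNA quantified by RT-PCR and capillary electrophoresis, analysed as gain or loss of signal versus DMSO.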
# [4] = molecular target: Aryl hydrocarbon receptor (Homo sapiens) (UniProt P35869); assay: ATG_Ahr_CIS: Attagene CIS-FACTORIAL HepG2 Assay for human Aryl Hydrocarbon Receptor (Ahr) (AID 2282930); conditions: HepG2 AhR cis-factorial reporter transcription; actives raise or lower the signal
# In short: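 Read-out: reporter mRNA quantified by RT-PCR with fluorescent primer extension and capillary electrophoresis. Human HepG2 liver cells carried transfected cis-promoter reporter units and were exposed to chemical for 24 h; gain or loss fitted relative to DMSO.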
# [5] = ATG_AP_1_CIS: Attagene CIS-FACTORIAL HepG2 Assay for human Activator Protein 1 (AP-1) (AID 2282931); conditions: HepG2 Attagene cis-factorial AP-1 reporter mRNA; actives raise or lower the signal
# In short: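 Bidirectional concentration-response fitting against DMSO controls. Underlying signal: reporter mRNA from cis-promoter constructs in transiently transfected HepG2, measured after 24 h by RT-PCR and capillary electrophoresis.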
# [6] = ATG_AP_2_CIS: Attagene CIS-FACTORIAL HepG2 Assay for human Activator Protein 2 (AP-2) (AID 2282932); conditions: HepG2 AP-2 cis-reporter, Attagene transcription factor profiling; actives raise or lower the signal
# In short: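 HepG2 cells transiently transfected with cis-element reporter units and exposed for 24 h. Reporter mRNA measured by RT-PCR, FAM labelling, HpaI digestion and capillary electrophoresis. Changes in either direction fitted relative to DMSO.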
# [7] = ATG_BRE_CIS: Attagene CIS-FACTORIAL HepG2 Assay for human Bone Morphogenetic Protein (BMP) Response Element (BRE) (AID 2282933); conditions: HepG2 BMP response element reporter, Attagene transcription factor profiling; actives raise or lower the signal
# In short: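 A HepG2 multiplex reporter system measured inducible reporter mRNA 24 h post-dosing. Detection: RT-PCR, 6-FAM primer extension, HpaI digestion, capillary electrophoresis. Activity fitted bidirectionally relative to DMSO.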
# [8] = molecular target: Retinoic acid receptor alpha (Homo sapiens) (UniProt P10276); assay: ATG_DR5_RAR_CIS: Attagene CIS-FACTORIAL HepG2 Assay for human Retinoic Acid Receptor Alpha (RARE), DR5 submotif (AID 2282934); conditions: HepG2 Attagene cis-factorial RARE DR5 reporter, mRNA; actives raise or lower the signal
# In short: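 Read-out: DR5-driven reporter transcript measured by RT-PCR, 6-FAM primer extension, HpaI digest and capillary electrophoresis. Human HepG2 liver cells carry transiently transfected cis-element reporter constructs; dosing lasts 24 h. Gain or loss of signal fitted against DMSO baseline.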
# [9] = molecular target: Transcription factor E2F1 (Homo sapiens) (UniProt Q01094); assay: ATG_E2F_CIS: Attagene CIS-FACTORIAL HepG2 Assay for human E2F Transcription Factor 1 (AID 2282935); conditions: HepG2 Attagene cis-reporter, E2F reporter RNA transcripts; actives raise or lower the signal
# In short: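 Endogenous E2F1 activity read through cis-promoter reporter units transfected into HepG2. After 24 h compound treatment, reporter mRNA measured by RT-PCR, HpaI digestion and capillary electrophoresis. Bidirectional fit versus DMSO.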
# Chain of Retinoic acid receptor alpha (Homo sapiens) (P10276 whole entry, looked up): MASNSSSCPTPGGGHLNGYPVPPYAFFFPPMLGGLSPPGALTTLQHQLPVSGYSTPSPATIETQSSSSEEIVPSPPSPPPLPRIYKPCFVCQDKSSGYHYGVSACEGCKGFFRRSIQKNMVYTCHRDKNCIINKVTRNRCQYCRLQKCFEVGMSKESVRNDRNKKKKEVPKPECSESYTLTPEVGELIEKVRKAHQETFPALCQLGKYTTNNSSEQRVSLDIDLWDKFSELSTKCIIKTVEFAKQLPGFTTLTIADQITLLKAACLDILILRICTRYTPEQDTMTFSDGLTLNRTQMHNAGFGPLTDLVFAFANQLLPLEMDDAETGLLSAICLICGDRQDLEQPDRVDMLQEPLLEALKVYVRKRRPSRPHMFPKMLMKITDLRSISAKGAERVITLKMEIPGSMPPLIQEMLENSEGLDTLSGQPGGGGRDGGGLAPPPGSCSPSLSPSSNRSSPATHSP
# Chain of Aryl hydrocarbon receptor (Homo sapiens) (P35869 whole entry, looked up): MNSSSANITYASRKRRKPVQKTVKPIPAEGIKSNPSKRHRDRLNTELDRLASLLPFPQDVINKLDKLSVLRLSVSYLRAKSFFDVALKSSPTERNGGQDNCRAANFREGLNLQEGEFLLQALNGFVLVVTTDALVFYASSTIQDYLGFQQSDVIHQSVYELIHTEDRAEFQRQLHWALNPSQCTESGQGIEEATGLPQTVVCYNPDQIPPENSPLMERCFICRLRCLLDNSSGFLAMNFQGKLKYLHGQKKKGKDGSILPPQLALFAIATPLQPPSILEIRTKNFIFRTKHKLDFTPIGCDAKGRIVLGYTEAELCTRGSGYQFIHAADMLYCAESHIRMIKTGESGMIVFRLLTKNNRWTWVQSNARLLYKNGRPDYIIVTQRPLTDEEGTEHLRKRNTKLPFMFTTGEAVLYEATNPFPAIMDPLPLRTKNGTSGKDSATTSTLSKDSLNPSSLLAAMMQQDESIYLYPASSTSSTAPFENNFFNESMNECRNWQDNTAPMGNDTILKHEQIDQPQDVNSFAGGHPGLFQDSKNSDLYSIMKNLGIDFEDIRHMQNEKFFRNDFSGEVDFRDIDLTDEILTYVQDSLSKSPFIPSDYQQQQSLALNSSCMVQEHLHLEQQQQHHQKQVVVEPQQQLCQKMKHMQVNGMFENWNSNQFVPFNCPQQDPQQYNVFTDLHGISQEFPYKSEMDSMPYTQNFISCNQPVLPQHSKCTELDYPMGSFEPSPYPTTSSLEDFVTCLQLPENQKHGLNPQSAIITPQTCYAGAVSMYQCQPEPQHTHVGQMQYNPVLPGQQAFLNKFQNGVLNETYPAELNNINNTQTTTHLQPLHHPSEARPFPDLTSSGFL
# Chain of Transcription factor E2F1 (Homo sapiens) (Q01094 whole entry, looked up): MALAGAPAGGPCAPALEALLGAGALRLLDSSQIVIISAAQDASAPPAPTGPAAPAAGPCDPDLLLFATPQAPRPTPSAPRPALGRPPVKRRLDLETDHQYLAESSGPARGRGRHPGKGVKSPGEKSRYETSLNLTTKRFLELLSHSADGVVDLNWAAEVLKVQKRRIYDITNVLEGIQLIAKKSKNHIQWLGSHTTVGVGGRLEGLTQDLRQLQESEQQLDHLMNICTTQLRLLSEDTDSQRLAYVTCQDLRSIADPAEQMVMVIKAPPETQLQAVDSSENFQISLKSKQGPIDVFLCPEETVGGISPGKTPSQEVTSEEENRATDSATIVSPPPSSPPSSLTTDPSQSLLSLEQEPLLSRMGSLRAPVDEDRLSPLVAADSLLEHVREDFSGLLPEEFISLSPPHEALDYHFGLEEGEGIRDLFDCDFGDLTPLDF
# Chain of CCAAT/enhancer-binding protein beta (Homo sapiens) (P17676 whole entry, looked up): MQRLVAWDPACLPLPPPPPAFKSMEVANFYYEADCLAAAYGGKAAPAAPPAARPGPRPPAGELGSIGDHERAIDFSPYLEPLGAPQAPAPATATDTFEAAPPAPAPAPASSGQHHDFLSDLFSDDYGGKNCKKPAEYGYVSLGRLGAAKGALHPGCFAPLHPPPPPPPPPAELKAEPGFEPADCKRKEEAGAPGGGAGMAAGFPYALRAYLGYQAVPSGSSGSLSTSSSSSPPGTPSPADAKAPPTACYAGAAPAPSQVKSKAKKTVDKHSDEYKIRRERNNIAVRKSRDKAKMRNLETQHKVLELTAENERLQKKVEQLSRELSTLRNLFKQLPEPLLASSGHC
Structure (SMILES),outcome [1],outcome [2],AC50 [3],AC50 [4],outcome [5],outcome [6],outcome [7],outcome [8],outcome [3],outcome [4],outcome [9],AC50 [1],AC50 [2],AC50 [5],AC50 [7]
Nc1ccc(N=Nc2ccccc2)c(N)n1,inactive,inactive,48.5 µM (active),23.5 µM (active),inactive,inactive,inactive,inactive,–,–,–,–,–,–,–
O=S(=O)(O)CC(O)CCl (configuration not stated),inactive,inactive,–,–,inactive,inactive,inactive,inactive,inactive,inactive,inactive,–,–,–,–
O=C1CC2CC1C1CCCC21 (configuration not stated),inactive,inactive,–,–,inactive,inactive,inactive,inactive,inactive,inactive,inactive,–,–,–,–
C[C@]12CCC(=O)C=C1CC[C@@H]1[C@@H]2C(=O)C[C@@]2(C)[C@H]1CC[C@]2(O)C(=O)CO,inactive,inactive,–,–,inactive,inactive,inactive,inactive,inactive,–,inactive,–,–,–,–
CCCCC/C=C\CCC=O,inactive,inactive,–,–,inactive,inactive,inactive,inactive,inactive,inactive,inactive,–,–,–,–
CC(C)=CC1CC(C)CCO1 (configuration not stated),inactive,inactive,–,–,inactive,inactive,inactive,inactive,inactive,inactive,inactive,–,–,–,–
O=C1CCCCCCCCCCCCCCCO1,inactive,inactive,63.2 µM (active),61.9 µM (active),inactive,inactive,inactive,inactive,–,–,inactive,–,–,–,–
Cc1ccc(C(C)(C)C)cc1,inactive,inactive,–,–,inactive,inactive,inactive,inactive,inactive,inactive,inactive,–,–,–,–
c1cc(C(c2ccc(OCC3CO3)cc2)C(c2ccc(OCC3CO3)cc2)c2ccc(OCC3CO3)cc2)ccc1OCC1CO1 (configuration not stated),–,inactive,33.1 µM (active),–,inactive,inactive,inactive,inactive,–,inactive,inactive,30.7 µM (active),–,–,–
O=C(Nc1ccccc1)c1ccccc1O,inactive,–,–,19.1 µM (active),–,inactive,–,inactive,inactive,–,inactive,–,53.4 µM (active),27 µM (active),30.7 µM (active)
CCCCCCC1(C)CCC(=O)O1 (configuration not stated),inactive,inactive,–,44.4 µM (active),inactive,inactive,inactive,inactive,inactive,–,inactive,–,–,–,–
CCCCNc1ccc(NCCCC)c2c1C(=O)c1ccccc1C2=O,inactive,inactive,–,–,inactive,inactive,inactive,inactive,inactive,inactive,inactive,–,–,–,–
CCCCCCCOC(=O)CCC,inactive,inactive,–,–,inactive,inactive,inactive,–,inactive,inactive,inactive,–,–,–,–
c1ccc(CNCc2ccccc2)cc1,inactive,inactive,–,–,inactive,inactive,inactive,inactive,inactive,–,inactive,–,–,–,–
Nc1ccc2cc3ccccc3cc2c1,inactive,inactive,–,–,inactive,inactive,inactive,inactive,inactive,–,–,–,–,–,–
COC(=O)/C=C/C(C)=C\C=C\C(C)=C\C=C\C=C(C)\C=C\C=C(C)\C=C\C(=O)O,inactive,inactive,–,–,inactive,inactive,inactive,inactive,inactive,inactive,inactive,–,–,–,–
O=C1CCC(=O)N1Cl,inactive,inactive,–,–,inactive,inactive,inactive,inactive,inactive,–,inactive,–,–,–,–
Cc1ccc(C(C)c2ccc(C)c(C)c2)cc1C,inactive,inactive,–,–,–,inactive,inactive,inactive,–,inactive,inactive,–,–,48.7 µM (active),–
O=C(C=Cc1ccccc1)OCc1ccccc1,inactive,inactive,–,–,inactive,inactive,inactive,inactive,inactive,inactive,inactive,–,–,–,–
O=[N+]([O-])C1(Br)COCOC1,–,inactive,–,–,inactive,inactive,–,inactive,inactive,inactive,inactive,53.6 µM (active),–,–,33.4 µM (active)
